Assay [1] in a line: cAMP Responsive Elements (CRE) small molecule antagonists, cell-based qHTS assay: qHTS cell viability counter screen (AID 2060913). Also: nearly all actives have a fitted effect of over 40% in size. To be noted: CRE-bla HEK293T viability, CellTiter-Glo luminescence, 5 h; series mostly up to 92.4 µM. In outline:
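Cytotoxicity counter screen multiplexed with the CRE-bla antagonist read: HEK293T cells in DMEM with dialyzed FBS and 25 mM HEPES were treated 3 hrs under 0.25 uM final NKH477, then viability measured by CellTiter-Glo luminescence.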
On the technique in general: In qHTS, concentration-response curves come from the screen itself.

Assay [2] can be described thus: cAMP Responsive Elements (CRE) small molecule agonists, cell-based qHTS assay: qHTS cell viability counter screen (AID 2060914).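 Also: viability read after 3 h of compound exposure; nearly all actives have a fitted effect of over 50% in size.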 To be noted: CRE-bla HEK293T viability, CellTiter-Glo luminescence, 5 h; series mostly up to 92.4 µM. In a few lines:
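Cells are seeded and incubated 18 h, treated with compounds in DMSO for 3 h, read for the bla reporter, then given CellTiter-Glo; luminescence is measured after 30 min at room temperature.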

Several values for one entry are separate records, joined by “and”; a condition that tells them apart may be missing. Identical values can stand only once. Inconclusive results are not listed. Values without a mark were called inactive. Activity calls are given as the source filed them. Calls follow the shape of the dose curve; as a rule, active = well fitted cell-killing curve with a large enough effect in the repeat runs; inconclusive = weak or mixed curves, or effect the other way; inactive = flat fitted curve, though single readings scatter.
% is scaled to controls: 0 for no effect and ±100 for the full control effect; potency is read from the fitted curve at half-maximal effect.

Regarding `CCCOC(C(=O)OC1CCN(C)CC1)(c1ccccc1)c1ccccc1`, the Potency entry in assay [1] and in assay [2] was “inactive” each time.

On to `CC1=CC[C@H]2C[C@@H]1C2(C)C`, for which the Potency entry in assay [1] and in assay [2] was “inactive” throughout.

Turning to `CCCc1nc(C)c2c(=O)[nH]c(-c3cc(S(=O)(=O)N4CCN(CC)CC4)ccc3OCC)nn12`, the Potency result in assay [1] and in assay [2] was “inactive” throughout.

On to `OCCSc1ccccc1`, for which the Potency entry in assay [1] and in assay [2] was “inactive” throughout.

Turning to `Cc1cc(C(C)(C)C)c(O)c(C)c1CC1=NCCN1`, the Potency entry in assay [1] and in assay [2] was “inactive” each time.

Consider `C=CC(C)(O)CCC=C(C)C` (configuration not stated), for which the Potency result in assay [1] and in assay [2] was “inactive” each time.

As for `CC(COCC(C)OC(=O)c1ccccc1)OC(=O)c1ccccc1` (configuration not stated), the Potency result in assay [1] and in assay [2] was “inactive” in each case.

`CC(C)(C)c1nnc(NS(=O)(=O)c2ccc(N)cc2)s1`: the Potency result in assay [1] and in assay [2] was “inactive” each time.

As to `Cc1c(F)cc2c(=O)c(C(=O)O)cn3c2c1CCC3C` (configuration not stated), the Potency result in assay [1] and in assay [2] was “inactive” in each case.

For the molecule `O=C1CCC(N2C(=O)c3ccccc3C2=O)C(=O)N1` (configuration not stated), the Potency entry in assay [1] and in assay [2] was “inactive” throughout.

As to `CC(=O)c1ccc2c(c1)Cc1ccccc1-2`, the Potency entry in assay [1] and in assay [2] was “inactive” each time.

Turning to `CN=C(NC#N)Nc1ccc(C2=NNC(=O)CC2C)cc1` (configuration not stated), the Potency entry in assay [1] and in assay [2] was “inactive” throughout.

`O=C(c1ccccc1)c1ccccc1`: the Potency entry in assay [1] and in assay [2] was “inactive” throughout.

Consider `C#CC(C)(CC)OC(=O)c1ccccc1C(=O)O` (configuration not stated), for which the Potency entry in assay [1] and in assay [2] was “inactive” in each case.

As for `CCCCCCCCCCCCCCCCCC[N+](C)(C)Cc1ccccc1`, the Potency is 61.7 µM (active) in assay [1] and 55 µM (active) in assay [2].

Turning to `O=S1(=O)N=C(O)c2ccccc21`, the Potency result in assay [1] and in assay [2] was “inactive” throughout.

Consider `CSc1ccc2c(c1)C(N1CCN(C)CC1)Cc1ccccc1S2` (configuration not stated), for which the Potency entry in assay [1] and in assay [2] was “inactive” throughout.

For `NC(=O)c1ccc(N)cc1`, the Potency result in assay [1] and in assay [2] was “inactive” in each case.

Turning to `NS(=O)(=O)c1cc2c(cc1Cl)CN(C1CCCCC1)C2=O`, the Potency result in assay [1] and in assay [2] was “inactive” in each case.

For `c1ccc2cnccc2c1`, the Potency result in assay [1] and in assay [2] was “inactive” each time.

As to `COC(=O)CSc1cc(N=c2sc(=O)n3n2CCCC3)c(F)cc1Cl`, the Potency entry in assay [1] and in assay [2] was “inactive” each time.

As for `c1cc(CN2CCCCC2)cc(OCCCNc2nc3ccccc3s2)c1`, the Potency entry in assay [1] and in assay [2] was “inactive” each time.

For `O=C(OCC1(COC(=O)c2cccnc2)CCCC(COC(=O)c2cccnc2)(COC(=O)c2cccnc2)C1O)c1cccnc1`, the Potency entry in assay [1] and in assay [2] was “inactive” in each case.

Take `CCCCCCCCCCCCCCCCCBr`: the viability change, negative = cytotoxic in assay [1] was 1.85% [at 18.9 µM]. Further, the activity change, negative = cytotoxicity in assay [2] was 1.37% [at 18.9 µM].

With `C=C1CCC2CC1C2(C)C` (configuration not stated), the Potency result in assay [1] and in assay [2] was “inactive” in each case.

For the molecule `C[C@@H](O)[C@H]1C(=O)N2C(C(=O)O)=C(SCCN=CN)C[C@H]12`, the Potency entry in assay [1] and in assay [2] was “inactive” each time.

With `[O]=[Zr]`, the Potency entry in assay [1] and in assay [2] was “inactive” in each case.

For `CCCC(=O)OCC`, the Potency result in assay [1] and in assay [2] was “inactive” in each case.

On to `O=S(=O)(O)CCS`, for which the Potency entry in assay [1] and in assay [2] was “inactive” in each case.

For `COCCCN1CCC(NC(=O)c2cc(Cl)c(N)c3c2OCC3)CC1`, the Potency result in assay [1] and in assay [2] was “inactive” in each case.

With `Cc1ccc(-n2nc(C(C)(C)C)cc2NC(=O)Nc2ccc(OCCN3CCOCC3)c3ccccc23)cc1`, the Potency entry in assay [1] and in assay [2] was “inactive” each time.

On to `CCCCCOC(=O)CCCC`, for which the Potency result in assay [1] and in assay [2] was “inactive” throughout.

On to `NS(=O)(=O)c1cc2c(cc1Cl)NC(C(Cl)Cl)NS2(=O)=O` (configuration not stated), for which the Potency result in assay [1] and in assay [2] was “inactive” throughout.

As for `C=CC(C)(CCC=C(C)C)OC(=O)C(C)C` (configuration not stated), the Potency entry in assay [1] and in assay [2] was “inactive” throughout.

Take `CC(CO)CO`: the Potency entry in assay [1] and in assay [2] was “inactive” in each case.

For `O=C(OCCN1CCOCC1)c1cccnc1Nc1cccc(C(F)(F)F)c1`, the Potency entry in assay [1] and in assay [2] was “inactive” each time.

Turning to `CC(C)COC(=O)COc1ccc(Cl)cc1Cl`, the Potency entry in assay [1] and in assay [2] was “inactive” throughout.

Take `O=C(O)c1ccc(OCCCOc2ccc(C(=O)O)cc2)cc1`: the Potency entry in assay [1] and in assay [2] was “inactive” in each case.

For `CO/N=C(/C(=O)N[C@@H]1C(=O)N2C(C(=O)O)=C(Cn3nnc(C)n3)CS[C@H]12)c1csc(N)n1`, the Potency result in assay [1] and in assay [2] was “inactive” throughout.

Regarding `NCCCN1CCOCC1`, the Potency entry in assay [1] and in assay [2] was “inactive” throughout.

Take `Nc1cccc2c(=O)[nH][nH]c(=O)c12`: the Potency result in assay [1] and in assay [2] was “inactive” in each case.

Regarding `Nc1cc(Cl)c(N)c(Cl)c1`, the Potency entry in assay [1] and in assay [2] was “inactive” in each case.

Take `CC(C)(C(=O)O)c1ccc(C(O)CCCN2CCC(C(O)(c3ccccc3)c3ccccc3)CC2)cc1` (configuration not stated): the Potency result in assay [1] and in assay [2] was “inactive” each time.

In the case of `CCCCC(C=O)CC` (configuration not stated), the Potency entry in assay [1] and in assay [2] was “inactive” each time.

Regarding `CCC(=O)OC/C=C(\C)CCC=C(C)C`, the Potency result in assay [1] and in assay [2] was “inactive” each time.

Regarding `CCCCCCCCCCCCc1ccc(O)cc1`, the Potency in assay [1] and in assay [2] was 61.1 µM (active) each time.

As to `Nc1nc(N)nc(-c2ccccc2)n1`, the Potency result in assay [1] and in assay [2] was “inactive” in each case.

With `C1CCCNCC1`, the Potency entry in assay [1] and in assay [2] was “inactive” each time.

With `CCCCCC=O`, the Potency result in assay [1] and in assay [2] was “inactive” each time.

For the molecule `CCCCCCCCCCCC[N+](C)(C)CCCS(=O)(=O)[O-]`, the Potency result in assay [1] and in assay [2] was “inactive” in each case.

`CCCCCCCCCCCCCC[P+](CCCC)(CCCC)CCCC`: the Potency in assay [1] is 60.8 µM (active) and 28.5 µM (active); in assay [2], 60.8 µM (active) and 61.1 µM (active).

The record behind these values is PubChem BioAssay (Tox21).
